Measurements: the supplement of paper PMC4466140

B1: unnamed (peptide)
chain: DDEDVPPQLPTRTKS
B2: unnamed (peptide)
chain: SSSSSPPPLPTRRDH

molecular target: AgAbp1; experiment: SPOT peptide array binding signal intensity (averaged, normalized) (arbitrary units (background-subtracted, floor 0; scale differs between SH3 domains)); higher = stronger binding of the SH3 domain to the peptide
Procedure, shortened: (§1)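 Binding signal refers to normalized, background-subtracted spot intensity averaged over replicates, expressed in arbitrary units that differ between domains. GST-fused SH3 domains from four yeast species were incubated at 10 μg/ml overnight at 4°C on cellulose membranes of synthetic 15-mer peptides with cysteines replaced by serines. Bound protein was detected with anti-GST antibody, an HRP anti-mouse secondary and luminol, and quantified with Genespotter.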

Row | Binder | SPOT peptide array binding signal intensity
1 | B1 | ≤ 0
2 | B2 | ≤ 0

molecular target: AgBbc1; experiment: as above
Procedure, shortened: as §1

Row | Binder | SPOT peptide array binding signal intensity
3 | B1 | 14.5
4 | B2 | 364

molecular target: AgBem1-D1; experiment: as above
Procedure, shortened: as §1

Row | Binder | SPOT peptide array binding signal intensity
5 | B1 | 1
6 | B2 | 2

molecular target: AgBzz1-D1; experiment: as above
Procedure, shortened: as §1

Row | Binder | SPOT peptide array binding signal intensity
7 | B1 | 28
8 | B2 | 26

molecular target: AgBzz1-D2; experiment: as above
Procedure, shortened: as §1

Row | Binder | SPOT peptide array binding signal intensity
9 | B1 | 11.5
10 | B2 | 19.5

molecular target: AgCyk3; experiment: as above
Procedure, shortened: as §1

Row | Binder | SPOT peptide array binding signal intensity
11 | B1 | ≤ 0
12 | B2 | 1.5

molecular target: AgFus1; experiment: as above
Procedure, shortened: as §1

Row | Binder | SPOT peptide array binding signal intensity
13 | B1 | 6.5
14 | B2 | 15.5

molecular target: AgHof1; experiment: as above
Procedure, shortened: as §1

Row | Binder | SPOT peptide array binding signal intensity
15 | B1 | 28
16 | B2 | 59

molecular target: AgHse1; experiment: as above
Procedure, shortened: as §1

Row | Binder | SPOT peptide array binding signal intensity
17 | B1 | 17
18 | B2 | 18.5

molecular target: AgLsb1; experiment: as above
Procedure, shortened: as §1

Row | Binder | SPOT peptide array binding signal intensity
19 | B1 | 14
20 | B2 | 180

molecular target: AgLsb4; experiment: as above
Procedure, shortened: as §1

Row | Binder | SPOT peptide array binding signal intensity
21 | B1 | 6150
22 | B2 | 6800

molecular target: AgMyo5; experiment: as above
Procedure, shortened: as §1

Row | Binder | SPOT peptide array binding signal intensity
23 | B1 | 1.75
24 | B2 | 586

molecular target: AgNbp2; experiment: as above
Procedure, shortened: as §1

Row | Binder | SPOT peptide array binding signal intensity
25 | B1 | ≤ 0
26 | B2 | 16

molecular target: AgRvs167; experiment: as above
Procedure, shortened: as §1

Row | Binder | SPOT peptide array binding signal intensity
27 | B1 | 53.2
28 | B2 | 627

molecular target: AgSho1; experiment: as above
Procedure, shortened: as §1

Row | Binder | SPOT peptide array binding signal intensity
29 | B1 | 10
30 | B2 | 19

molecular target: AgSla1-D1-D2; experiment: as above
Procedure, shortened: as §1

Row | Binder | SPOT peptide array binding signal intensity
31 | B1 | ≤ 0
32 | B2 | ≤ 0

molecular target: AgSla1-D3; experiment: as above
Procedure, shortened: as §1

Row | Binder | SPOT peptide array binding signal intensity
33 | B1 | ≤ 0
34 | B2 | ≤ 0

molecular target: CaAbp1-D1; experiment: as above
Procedure, shortened: as §1

Row | Binder | SPOT peptide array binding signal intensity
35 | B1 | ≤ 0
36 | B2 | 7.5

molecular target: CaAbp1-D2; experiment: as above
Procedure, shortened: as §1

Row | Binder | SPOT peptide array binding signal intensity
37 | B1 | ≤ 0
38 | B2 | ≤ 0

molecular target: CaBbc1; experiment: as above
Procedure, shortened: as §1

Row | Binder | SPOT peptide array binding signal intensity
39 | B1 | 45
40 | B2 | 378

molecular target: CaBem1-D1; experiment: as above
Procedure, shortened: as §1

Row | Binder | SPOT peptide array binding signal intensity
41 | B1 | 9.5
42 | B2 | 4

molecular target: CaBzz1-D1; experiment: as above
Procedure, shortened: as §1

Row | Binder | SPOT peptide array binding signal intensity
43 | B1 | ≤ 0
44 | B2 | 139

molecular target: CaBzz1-D2; experiment: as above
Procedure, shortened: as §1

Row | Binder | SPOT peptide array binding signal intensity
45 | B1 | ≤ 0
46 | B2 | ≤ 0

molecular target: CaCyk3; experiment: as above
Procedure, shortened: as §1

Row | Binder | SPOT peptide array binding signal intensity
47 | B1 | 3
48 | B2 | 2

molecular target: CaFus1; experiment: as above
Procedure, shortened: as §1

Row | Binder | SPOT peptide array binding signal intensity
49 | B1 | 78
50 | B2 | 26

molecular target: CaHof1; experiment: as above
Procedure, shortened: as §1

Row | Binder | SPOT peptide array binding signal intensity
51 | B1 | 7.5
52 | B2 | 24.5

molecular target: CaHse1; experiment: as above
Procedure, shortened: as §1

Row | Binder | SPOT peptide array binding signal intensity
53 | B1 | 27
54 | B2 | 114

molecular target: CaLsb1; experiment: as above
Procedure, shortened: as §1

Row | Binder | SPOT peptide array binding signal intensity
55 | B1 | 6.5
56 | B2 | 19.5

molecular target: CaLsb4; experiment: as above
Procedure, shortened: as §1

Row | Binder | SPOT peptide array binding signal intensity
57 | B1 | 6780
58 | B2 | 8630

molecular target: CaMyo5; experiment: as above
Procedure, shortened: as §1

Row | Binder | SPOT peptide array binding signal intensity
59 | B1 | 2
60 | B2 | 6.5

molecular target: CaNbp2; experiment: as above
Procedure, shortened: as §1

Row | Binder | SPOT peptide array binding signal intensity
61 | B1 | ≤ 0
62 | B2 | 24.5

molecular target: CaRvs167; experiment: as above
Procedure, shortened: as §1

Row | Binder | SPOT peptide array binding signal intensity
63 | B1 | 1080
64 | B2 | 1510

molecular target: CaRvs167-3; experiment: as above
Procedure, shortened: as §1

Row | Binder | SPOT peptide array binding signal intensity
65 | B1 | 3.5
66 | B2 | 7.25

molecular target: CaSho1; experiment: as above
Procedure, shortened: as §1

Row | Binder | SPOT peptide array binding signal intensity
67 | B1 | ≤ 0
68 | B2 | 6.5

molecular target: CaSla1-D1-D2; experiment: as above
Procedure, shortened: as §1

Row | Binder | SPOT peptide array binding signal intensity
69 | B1 | ≤ 0
70 | B2 | 76

molecular target: CaSla1-D3; experiment: as above
Procedure, shortened: as §1

Row | Binder | SPOT peptide array binding signal intensity
71 | B1 | ≤ 0
72 | B2 | 3.25

molecular target: ScAbp1; experiment: as above
Procedure, shortened: as §1

Row | Binder | SPOT peptide array binding signal intensity
73 | B1 | ≤ 0
74 | B2 | ≤ 0

molecular target: ScBbc1; experiment: as above
Procedure, shortened: as §1

Row | Binder | SPOT peptide array binding signal intensity
75 | B1 | 0.5
76 | B2 | 4

molecular target: ScBem1-D1; experiment: as above
Procedure, shortened: as §1

Row | Binder | SPOT peptide array binding signal intensity
77 | B1 | ≤ 0
78 | B2 | ≤ 0

molecular target: ScBzz1-D1; experiment: as above
Procedure, shortened: as §1

Row | Binder | SPOT peptide array binding signal intensity
79 | B1 | 6
80 | B2 | ≤ 0

molecular target: ScBzz1-D2; experiment: as above
Procedure, shortened: as §1

Row | Binder | SPOT peptide array binding signal intensity
81 | B1 | 22
82 | B2 | 12

molecular target: ScCyk3; experiment: as above
Procedure, shortened: as §1

Row | Binder | SPOT peptide array binding signal intensity
83 | B1 | 1
84 | B2 | 1

molecular target: ScFus1; experiment: as above
Procedure, shortened: as §1

Row | Binder | SPOT peptide array binding signal intensity
85 | B1 | 6
86 | B2 | 20

molecular target: ScHof1; experiment: as above
Procedure, shortened: as §1

Row | Binder | SPOT peptide array binding signal intensity
87 | B1 | 16.5
88 | B2 | 9.75

molecular target: ScHse1; experiment: as above
Procedure, shortened: as §1

Row | Binder | SPOT peptide array binding signal intensity
89 | B1 | 23.5
90 | B2 | 15

molecular target: ScLsb1; experiment: as above
Procedure, shortened: as §1

Row | Binder | SPOT peptide array binding signal intensity
91 | B1 | 576
92 | B2 | 1340

molecular target: ScLsb2; experiment: as above
Procedure, shortened: as §1

Row | Binder | SPOT peptide array binding signal intensity
93 | B1 | ≤ 0
94 | B2 | 349

molecular target: ScLsb3; experiment: as above
Procedure, shortened: as §1

Row | Binder | SPOT peptide array binding signal intensity
95 | B1 | 9300
96 | B2 | 5910

molecular target: ScLsb4; experiment: as above
Procedure, shortened: as §1

Row | Binder | SPOT peptide array binding signal intensity
97 | B1 | 3020
98 | B2 | 7200

molecular target: ScMyo3; experiment: as above
Procedure, shortened: as §1

Row | Binder | SPOT peptide array binding signal intensity
99 | B1 | ≤ 0
100 | B2 | 460

molecular target: ScMyo5; experiment: as above
Procedure, shortened: as §1

Row | Binder | SPOT peptide array binding signal intensity
101 | B1 | ≤ 0
102 | B2 | 166

molecular target: ScNbp2; experiment: as above
Procedure, shortened: as §1

Row | Binder | SPOT peptide array binding signal intensity
103 | B1 | ≤ 0
104 | B2 | ≤ 0

molecular target: ScPex13; experiment: as above
Procedure, shortened: as §1

Row | Binder | SPOT peptide array binding signal intensity
105 | B1 | 1570
106 | B2 | 1560

molecular target: ScRvs167; experiment: as above
Procedure, shortened: as §1

Row | Binder | SPOT peptide array binding signal intensity
107 | B1 | 1980
108 | B2 | 2180

molecular target: ScSho1; experiment: as above
Procedure, shortened: as §1

Row | Binder | SPOT peptide array binding signal intensity
109 | B1 | 6
110 | B2 | 26.5

molecular target: ScSla1-D1-D2; experiment: as above
Procedure, shortened: as §1

Row | Binder | SPOT peptide array binding signal intensity
111 | B1 | 1
112 | B2 | 51

molecular target: ScSla1-D3; experiment: as above
Procedure, shortened: as §1

Row | Binder | SPOT peptide array binding signal intensity
113 | B1 | 0.5
114 | B2 | 10

molecular target: SpAbp1-D1; experiment: as above
Procedure, shortened: as §1

Row | Binder | SPOT peptide array binding signal intensity
115 | B1 | ≤ 0
116 | B2 | 22.5

molecular target: SpBbc1; experiment: as above
Procedure, shortened: as §1

Row | Binder | SPOT peptide array binding signal intensity
117 | B1 | 3.75
118 | B2 | 13

molecular target: SpBzz1-D1; experiment: as above
Procedure, shortened: as §1

Row | Binder | SPOT peptide array binding signal intensity
119 | B1 | 0.5
120 | B2 | 406

molecular target: SpBzz1-D2; experiment: as above
Procedure, shortened: as §1

Row | Binder | SPOT peptide array binding signal intensity
121 | B1 | ≤ 0

molecular target: SpCyk3; experiment: as above
Procedure, shortened: as §1

Row | Binder | SPOT peptide array binding signal intensity
122 | B1 | ≤ 0

molecular target: SpHof1; experiment: as above
Procedure, shortened: as §1

Row | Binder | SPOT peptide array binding signal intensity
123 | B1 | 16.8

molecular target: SpHof1-2; experiment: as above
Procedure, shortened: as §1

Row | Binder | SPOT peptide array binding signal intensity
124 | B1 | 7

molecular target: SpHof1-3; experiment: as above
Procedure, shortened: as §1

Row | Binder | SPOT peptide array binding signal intensity
125 | B1 | 6

molecular target: SpHse1; experiment: as above
Procedure, shortened: as §1

Row | Binder | SPOT peptide array binding signal intensity
126 | B1 | 7

molecular target: SpLsb1; experiment: as above
Procedure, shortened: as §1

Row | Binder | SPOT peptide array binding signal intensity
127 | B1 | 27.5

molecular target: SpLsb4; experiment: as above
Procedure, shortened: as §1

Row | Binder | SPOT peptide array binding signal intensity
128 | B1 | 7620

molecular target: SpMyo1; experiment: as above
Procedure, shortened: as §1

Row | Binder | SPOT peptide array binding signal intensity
129 | B1 | ≤ 0

molecular target: SpNbp2; experiment: as above
Procedure, shortened: as §1

Row | Binder | SPOT peptide array binding signal intensity
130 | B1 | 8

molecular target: SpPex13; experiment: as above
Procedure, shortened: as §1

Row | Binder | SPOT peptide array binding signal intensity
131 | B1 | ≤ 0

molecular target: SpRvs167; experiment: as above
Procedure, shortened: as §1

Row | Binder | SPOT peptide array binding signal intensity
132 | B1 | 1800

molecular target: SpSla1-D1-D2; experiment: as above
Procedure, shortened: as §1

Row | Binder | SPOT peptide array binding signal intensity
133 | B1 | ≤ 0

molecular target: SpSla1-D3; experiment: as above
Procedure, shortened: as §1

Row | Binder | SPOT peptide array binding signal intensity
134 | B1 | 3
